We go through 63 compounds from PubChem BioAssay AID1851 (National Center for Advancing Translational Sciences (NCATS), 2009).

Several values for one entry are separate records, joined by “and”; a condition that tells them apart may be missing. Equal values may be shown once. Screen size: about 16,000 compounds; about 5,800 (36%) were called active. Another 23% or so got no clear call; they are omitted. Calls follow the shape of the dose curve; as a rule, active = well fitted curve in the direction sought with a large enough effect; inconclusive = small, poorly fitted or top-dose-only effect, or effect the other way; inactive = no such curve, though single readings can be large or run the other way. The list shows a part of the results. Where a structure was tested more than once in an assay, its records may differ in their call.
% is scaled to controls: 0 for no effect and ±100 for the full control effect.

Chain of Cytochrome P450 2C19 (Homo sapiens) (P33261 whole entry, looked up): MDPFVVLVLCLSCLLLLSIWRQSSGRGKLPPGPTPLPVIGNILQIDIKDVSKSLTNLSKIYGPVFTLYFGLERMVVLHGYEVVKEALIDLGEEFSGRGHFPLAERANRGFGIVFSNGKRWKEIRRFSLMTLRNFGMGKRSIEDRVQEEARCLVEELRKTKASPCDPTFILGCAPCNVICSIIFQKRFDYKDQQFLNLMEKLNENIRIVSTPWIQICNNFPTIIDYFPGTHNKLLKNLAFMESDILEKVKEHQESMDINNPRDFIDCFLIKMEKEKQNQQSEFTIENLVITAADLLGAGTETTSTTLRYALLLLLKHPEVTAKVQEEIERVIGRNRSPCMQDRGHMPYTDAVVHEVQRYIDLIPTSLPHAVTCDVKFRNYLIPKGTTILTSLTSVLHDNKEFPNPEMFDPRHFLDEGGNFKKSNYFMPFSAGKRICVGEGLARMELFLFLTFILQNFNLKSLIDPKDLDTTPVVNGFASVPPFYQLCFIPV

The assay concerns the target Cytochrome P450 2C19 (Homo sapiens) (UniProt P33261). Description: Cytochrome panel assay with activity outcomes. The following applies: recombinant CYP, pro-luciferin dealkylation, luminescence, p450-cyp2c19; series mostly up to 57.1 µM; activity, negative = inhibition: at the top concentration.
With `CC(=O)OC[C@H]1O[C@@H](ON=C(C)C)[C@H](OC(C)=O)[C@@H](OC(C)=O)[C@H]1OC(C)=O`, the activity, negative = inhibition was 32.2% [at 11.4 µM] (inactive). With `COc1cc([C@H](O)CO)ccc1O`, the “activity, negative = inhibition” value is 9.63% (inactive). Take `CC(=O)OC1CCC(OC(C)=O)c2c1n([O-])c(C)c(C)[n+]2=O` (stereo not drawn): the “activity, negative = inhibition” value is -13.8% (inactive). `CN(C(=O)Cn1nnc(-c2cccc(C(F)(F)F)c2)n1)C1CCCCC1`: the “activity, negative = inhibition” value is 7.73% (inactive). Consider `O=C(O)[C@H]1C[C@H](C(=O)O)N1`, for which the AC50 entry was “inactive”. For the compound `O=C(O)Cc1cc2ccccc2nc1C(=O)O`, the “activity, negative = inhibition” value was -42.8% (inactive). `O=C(NNC(=S)NC(=O)c1cccnc1)c1ccccc1`: the “activity, negative = inhibition” value is -21.7% (inactive). Regarding `Cc1noc(C)c1-c1nccc(NCCN2CCOCC2)n1`, the “activity, negative = inhibition” value is -26.3% (inactive).

For `CCOC(=O)c1cnc2c(cnn2C)c1NCCCN(C)C`, the “activity, negative = inhibition” value is -21.4% (inactive). For the compound `O=C(NC1CCN(Cc2ccccc2)CC1)c1ccc(I)cc1`, the AC50 was 15.8 µM (active). Take `CCN(CC)C(=O)CSc1nc(O)cc(=O)n1CC`: the “activity, negative = inhibition” value is -28.8% (inactive).

As for `COc1cc(NS(C)(=O)=O)ccc1Nc1c2ccccc2nc2ccccc12`, the “activity, negative = inhibition” value is -6.07% (inactive).

For the compound `O=c1oc2cc(N=Cc3ccc4c(c3)OCO4)ccc2c2ccccc12`, the activity, negative = inhibition is -3.38% [at 11.4 µM] (inactive). `CC(C)NC(=O)N1CCC2(CC1)CCN(C(=O)c1cc(C(F)(F)F)cc(C(F)(F)F)c1)CC2`: the “activity, negative = inhibition” value is 40.4% (inactive).

`CN1CCN(c2ncnc3ccc(-c4cccc(NS(C)(=O)=O)c4)cc23)CC1`: the “activity, negative = inhibition” value was -17.8% (inactive). As to `COc1ccc2[nH]cc(CCNc3nc(-c4ccc(N(C)C)cc4)nc4ccccc34)c2c1`, the AC50 is 7.94 µM (active). Consider `CO/N=C(\C(=O)N[C@@H]1C(=O)N2C(C(=O)O)=C(COC(N)=O)CS[C@@H]12)c1ccco1`, for which the AC50 entry was “inactive”. Regarding `CSc1nc(N)c2ncn([C@H]3O[C@H](COP(=O)(O)OP(=O)(O)O)[C@@H](O)[C@@H]3O)c2n1`, the “activity, negative = inhibition” value was -16.9% (inactive). In the case of `O=C(/C=C/c1ccc(Br)cc1)NC1CCCCCC1`, the “activity, negative = inhibition” value is -28.3% (inactive). `Cc1sc2ccccc2[n+]1CCC(=O)O`: the activity, negative = inhibition is 13.1% [at 11.4 µM] (inactive). As to `Cc1c(CCC(C)C)c(-n2ccnc2C)n2c(nc3ccccc32)c1C#N`, the “activity, negative = inhibition” value is 9.23% (inactive). Take `CCOc1ccc(-c2cc(CCCC(=O)NCCc3ccc(OC)c(OC)c3OC)no2)cc1`: the AC50 was 1.58 µM (active). Take `COc1cc(CNn2nnnc2N)ccc1OCc1c(Cl)cccc1Cl`: the AC50 is 2.51 µM (active). As for `CCN(CC)C(=O)CSc1nnc(-c2ccncc2)n1N`, the “activity, negative = inhibition” value is -17.2% (inactive). Turning to `O=C(CSc1nc2ccccc2o1)Nc1nc2ccccc2s1`, the AC50 is 1.78 µM (active).

For `COc1ccc(CCNC(=O)C2CCN(S(=O)(=O)N3CC(C)CC(C)C3)CC2)cc1OC` (stereo not drawn), the AC50 is 14.1 µM (active). As for `COc1cccc(NC(=O)CSc2nc3ccccc3cc2Cc2ccccc2)c1`, the half-maximal activity concentration (AC50) is 0.251 µM (active). In the case of `CCCc1cc2c(cc1NC(=O)c1ccccc1C)OCO2`, the AC50 was 0.178 µM (active). With `CC1=C(C(=O)N2CCCCCC2)C2(CCC(C)CC2)OC1=O` (stereo not drawn), the AC50 is 10 µM (active). With `Cc1nc2cccc([N+](=O)[O-])c2n1CCCN(C)C`, the activity, negative = inhibition was 37.8% [at 11.4 µM] (inactive). With `CC1(C)SC(=S)N(NC(=O)Nc2ccccc2)C1N(O)C(=O)Nc1ccccc1` (stereo not drawn), the AC50 was 14.1 µM (active).

For the compound `O=S(=O)(c1ccccc1)N1CCC2(CCCN(Cc3ccncc3)C2)CC1`, the AC50 is 0.316 µM (active). As for `OC1CC2CC[C@H](C1)N2CCCN1c2ccccc2Sc2ccc(Cl)cc21` (stereo partly drawn), the “activity, negative = inhibition” value is -19.5% [at 11.4 µM] (inactive).

As for `COc1cccc(NC(=O)c2oc3ccccc3c2NC(=O)c2ccc3c(c2)OCO3)c1`, the AC50 is 3.55 µM (active). As for `O=C(O)c1ccc(C(=O)c2ccccc2C(=O)O)cc1C(=O)O`, the activity, negative = inhibition is -5.18% [at 11.4 µM] (inactive). For the compound `Nc1nccc(Nc2ccc(S(N)(=O)=O)cc2)n1`, the activity, negative = inhibition was -11.8% [at 11.4 µM] (inactive). `C[N+](C)(C)c1cc2c(nn1)Nc1ccccc1S2`: the activity, negative = inhibition was -41.4% [at 11.4 µM] (inactive).

As for `Cc1cc(OC(=O)c2cc(F)c(F)cc2Cl)nc(C)n1`, the “activity, negative = inhibition” value was 24.4% (inactive). `Cc1ccc(S(=O)(=O)NCC2CCC(C(=O)O)CC2)cc1` (stereo not drawn): the “activity, negative = inhibition” value is -27.4% (inactive). As for `Nn1nnc2ccccc21`, the “activity, negative = inhibition” value is -11.1% (inactive).

As to `COc1cc(OC)c(C2C(C(=O)Nc3ccc(C)cc3C)=C(C)Nc3ncnn32)cc1OC` (stereo not drawn), the “activity, negative = inhibition” value is -25.1% (inactive). Regarding `O=C(O)/C=C\C=C/c1ccc2c(c1)OCO2`, the activity, negative = inhibition is 23.6% [at 11.4 µM] (inactive). `O=C(N/N=C/c1ccc([N+](=O)[O-])o1)c1cc(-c2ccncc2)nc2ccccc12`: the AC50 is 2.82 µM (active). For `CC(=O)OCCNC(=O)c1cccnc1`, the “activity, negative = inhibition” value was 25.9% (inactive). As for `O=C(c1csnn1)N1CCC2(CC1)CN(Cc1cc(C(F)(F)F)cc(C(F)(F)F)c1)C2`, the “activity, negative = inhibition” value was 17.8% (inactive). Consider `Cc1ccc(NC(=S)N2CCN(C3CCCCC3)CC2)cc1`, for which the AC50 was 6.31 µM (active). For `O=C(CN1C(=O)c2ccccc2C1=O)NC1(C(=O)O)CCCC1`, the activity, negative = inhibition is 20.8% [at 11.4 µM] (inactive). Regarding `CSc1ccc(NC(=O)NCCCN2CCN(c3ccccc3F)CC2)cc1`, the AC50 is 15.8 µM (active). `CCn1cnc2sc(C(=O)N3CCN(c4ccc(OC)cc4)CC3)c(C)c2c1=O`: the AC50 is 10 µM (active). As for `O=C(c1cc2sccc2n1Cc1ccccc1)N1CCN(c2nc3ccccc3s2)CC1`, the AC50 is 2.24 µM (active).

With `Cn1c(-c2ccc(F)cc2)cnc1NCc1ccc(F)cc1`, the AC50 is 2.51 µM (active). Turning to `O=c1[nH][nH]c(C(F)(F)F)c1C=Nc1cccc(Cl)c1`, the “activity, negative = inhibition” value is 26.9% (inactive).

As for `Cc1ccccc1C1C(C#N)=C2N=C(N)c3c(sc4c3CCCCC4)N2C2=C1C(=O)CC(C)(C)C2` (stereo not drawn), the AC50 was 6.31 µM (active). As to `COc1ccc(C(=O)NCS(=O)(=O)c2ccc(C)cc2)cc1`, the AC50 was 6.31 µM (active). As to `CCOc1ccccc1C1C(C(N)=O)=C(C)Nc2nc(-c3ccc(OC)cc3)nn21` (stereo not drawn), the AC50 is 10 µM (active).

Consider `O=C1CN(C(=O)c2ccc(Br)o2)C(c2ccc(F)cc2)c2cc(Cl)ccc2N1` (stereo not drawn), for which the AC50 is 7.94 µM (active). In the case of `O=C1N(c2ccccc2)c2ccccc2C1(Cc1ccncc1)Cc1ccncc1`, the AC50 was 0.2 µM (active). Consider `COc1cc(C(=O)Oc2ccccc2/C=N/NC(=O)c2ccc(C)cc2)cc(OC)c1OC`, for which the AC50 was 0.398 µM (active). Consider `CC(C)[C@](N)(C(=O)O)c1ccccc1`, for which the activity, negative = inhibition was 11.6% [at 11.4 µM] (inactive).

As to `CC[C@@H](c1ccccc1)n1c(=O)n2n(c1=O)[C@H]1[C@H](O)[C@H]3O[C@@H]3/C(=N/OC/C=C(\C)CCC=C(C)C)[C@@H]1CC2`, the “activity, negative = inhibition” value is -35.5% [at 11.4 µM] (inactive). Turning to `CN(Cc1cc(Cl)cc(Cl)c1O)Cc1c(O)ccc2ccccc12`, the AC50 is 1.26 µM (active). Still for that read-out and setting: the result for `COc1cccc(-c2nccc(NCc3ccccc3OC)n2)c1` reads 5.01 µM (active). For the compound `CN1C(C(=O)Nc2ccccn2)=C(O)c2ccccc2S1(=O)=O`, the AC50 entry is “inactive and 6.31 µM (active)”.
